According to PubChem BioAssay:
A number with no mark means an inactive call. Calls of active or inactive are those of the source.

experiment: yeast growth modulation, basal conditions, primary screen, YJM789 clinical isolate, OD600, 24 h (AID 1089);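 note: growth of clinical yeast isolate S. cerevisiae YJM 789 seeded 1000 cells per well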; conditions: S. cerevisiae YJM789 growth, higher = more signal, called active from +8 up or from −8 down
Note: test concentration not given here.

Row | Structure (SMILES) | z-score
1 | COCCOC(=O)N1C(=O)[C@@]2(c3cc(C#CC4=CCCCC4)ccc31)[C@H](C(=O)N1CCN(c3ncccn3)CC1)[C@H]1C(=O)O[C@H](c3ccccc3)[C@H](c3ccccc3)N1[C@@H]2c1ccc(OCCO)cc1 | 1.48
2 | O=C1OCC=C[C@H]2OC34C=CCN(CCN5CCOCC5)C(=O)[C@H]3N(CCCCCCO)C(=O)[C@@H]4[C@@H]12 (stereo not given in full) | -1.4
3 | NC(=O)[C@]1(Cc2ccccc2)N=C(c2ccc(OCCCO)cc2)O[C@@H]1c1ccccc1 | -0.94
4 | COc1ccccc1CN1C(=O)c2ccccc2[C@](Cc2ccccc2I)(C(=O)NCc2ccccc2)[C@@H]1c1ccc(CO)cc1 | -0.295
5 | CCCCN1CC=CC23O[C@@H]4C=CCCOC(=O)C4[C@H]2C(=O)N(CCCO)[C@@H]3C1=O (stereo not given in full) | -0.174
6 | CC(C)NC(=O)[C@@]1(c2ccc([N+](=O)[O-])cc2)CC(=O)N(C(C)C)[C@@H]1c1ccc(CO)cc1 | -2.06
7 | O=C1NC(=O)C2C1C=CC(C(O)c1cccs1)N2Nc1ccccn1 (stereo not given) | 0.378
8 | CN(C)CCCCNC(=O)[C@@H]1C[C@@H]2C(=O)N[C@@H](CCCCN)C(=O)N2[C@@H]1c1cccc(OCCO)c1 | -0.0533
9 | C=CC[C@]1(C(=O)O)N=C(c2ccc(OCCCO)cc2)O[C@H]1c1ccccc1CN=[N+]=[N-] | 0.442

experiment: fission yeast growth modulation, primary screen, strain 972, OD600, 24 h, no modulator (AID 1090);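 note: basal condition with compound alone and no growth modifier present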; conditions: S. pombe 972 growth, higher = more signal, called active from +8 up or from −8 down

Row | Structure (SMILES) | z-score
10 | CCCCC(=O)N(Cc1ccccc1F)[C@@H]1CC(C(=O)NCCO)=C[C@H](Oc2c(I)cc(CO)cc2OC)[C@H]1O | -1.91
11 | COc1ccc([Si](C)(C)[C@H]2[C@H](CCO)O[C@@]3(C(=O)N(Cc4cccc(N5C(=O)c6cccc7cccc5c67)c4)c4ccccc43)[C@@H]2C)cc1 | 1.23
12 | CC(C)C(CO)N1C(=O)[C@@H]2[C@H]3C(=O)OCC=C[C@H]3OC23C=CCN(c2ccc4ccccc4c2)C(=O)[C@@H]13 (stereo not given in full) | -0.494
13 | CCOC(=O)C[C@H]1[C@H](OC(=O)c2ccccc2-c2ccccc2)[C@@H](NC(=O)c2ccc(-c3ccccc3)cc2)c2cc(OCCCO)ccc2N1C(=O)c1ccccc1 | 0.5
14 | CN(C)CCCC[C@@H]1NC(=O)[C@@H]2C[C@H](C(=O)NCCCCCCN)[C@H](c3ccc(O)cc3)N2C1=O | -2.04
15 | CN1C(=O)C2C(C1=O)C1C=C(c3ccc(CO)cc3)C2C(C2CC2)N1Cc1sc2ccccc2c1Cl (stereo not given) | -3
16 | O=C1C2C=CC(C(O)c3ccc(B(O)O)cc3)N(Nc3ccc([N+](=O)[O-])cc3)C2C(=O)N1c1ccccc1 (stereo not given) | -16.1 (active)
17 | CCCNC(=O)[C@@]1(C)c2ccccc2C(=O)N(Cc2ccc(OC(F)(F)F)cc2)[C@H]1c1ccc(CO)cc1 | 0.242
18 | [N-]=[N+]=NCc1ccccc1[C@H]1OC(c2ccc(OCCCO)cc2)=N[C@@]1(Cc1ccccc1)C(=O)O | -2.06
19 | CCCC[C@@H]1C[C@H]1[C@@H](NC(=O)c1ccccc1)c1ccc(-c2ccccc2)cc1 | 0.256
20 | C=C(CCCC)/C(=C/C[C@H](OC(C)=O)c1ccc(CO)o1)c1cc(C(=O)OC)ccc1OC | -1.01
21 | COc1ccc([Si](C)(C)[C@@H]2[C@@H](CC(=O)N3Cc4ccccc4C[C@H]3CO)O[C@]3(C(=O)N(Cc4cccc(N5C(=O)COc6ccccc65)c4)c4ccccc43)[C@H]2C)cc1 | 0.553
22 | C=C(C)[C@@H]1CC=C(C(O)C2C=CC3C(=O)N(Cc4ccccc4)C(=O)C3N2n2cnnc2)CC1 (stereo not given in full) | 0.312
23 | C=C(C(=O)CC[C@@H](OC(C)=O)c1ccc(OCCO)cc1)C(C)C | -1.38
24 | COc1ccc(C(=O)Nc2cccc(CN3C(=O)[C@@]4(O[C@@H](CC(=O)N5Cc6ccccc6C[C@H]5CO)[C@H]([Si](C)(C)c5ccc(OC)cc5)[C@H]4C)c4ccccc43)c2)cc1 | 0.166
25 | CC[C@@H]1C=C(C(=O)O)[C@H](c2ccc(C(C)C)cc2)N1S(=O)(=O)c1ccc(C)cc1 | 0.242
26 | [N-]=[N+]=NCc1ccccc1C[C@]1(C(=O)NCC(O)CO)COC(c2ccc(OCCCO)cc2)=N1 (stereo not given in full) | -3.05
27 | [N-]=[N+]=Nc1ccccc1[C@@H]1OC(c2ccc(OCCCO)cc2)=N[C@]1(CCS(=O)(=O)c1ccccc1)C(=O)N1CCCCC1 | 1.15

Row | Structure (SMILES) | z-score
28 | O=C1OCCC/C=C\[C@H]2OC34C=CCN(Cn5nnc6ccccc65)C(=O)[C@H]3N(CCCO)C(=O)[C@@H]4C12 (stereo not given in full) | 0.0555
29 | C=CCC(OC(C)=O)[C@@H]1[C@@H](N(Cc2cc3ccccc3o2)C(=O)c2cccc3ccccc23)c2cc(OCCCO)ccc2N1C(=O)Cc1ccc(OC)cc1 (stereo not given in full) | -0.28
30 | Cc1ccc(N2C(=O)c3ccccc3[C@@H](C(=O)NCC(C)C)[C@@H]2c2ccc(CO)cc2)nc1 | 0.0994
31 | COCCOC(=O)N1C(=O)[C@@]2(c3ccccc31)[C@H](c1ccc(O)cc1)N1[C@H](c3ccccc3)[C@H](c3ccccc3)OC(=O)[C@H]1[C@@H]2C(N)=O | -0.153
32 | CN(C)CCCC[C@@H]1NC(=O)[C@@H]2C[C@H](C(=O)NCCCCCN)[C@H](c3ccc(O)cc3)N2C1=O | -0.977
33 | COCCOC(=O)N1C(=O)[C@@]2(c3cc(C#CCCO)ccc31)[C@H](C(=O)NC[C@H](O)c1ccccc1)[C@H]1C(=O)O[C@H](c3ccccc3)[C@H](c3ccccc3)N1[C@@H]2c1ccc(OCCO)cc1 | 0.619
34 | O=C1C2C=CC(C(O)C3CC=CCC3)N(n3cnnc3)C2C(=O)N1Cc1ccccc1 (stereo not given) | 0.196
35 | CC(C)C(O)C1C=CC2C(=O)N(C)C(=O)C2N1N1CCCCC1 (stereo not given) | 0.891
36 | COC(=O)[C@@]1(Cc2ccc(F)cc2)[C@H]2c3cc(C(=O)N4CCCC4)n(CCc4ccc(OC)c(Br)c4)c3C[C@H]2CN1C(=O)c1ccccc1 | 1.53
37 | COCCOC(=O)N1C(=O)[C@@]2(c3cc(C#CC4=CCCCC4)ccc31)[C@H](C(=O)N1CCN(c3ncccn3)CC1)[C@H]1C(=O)O[C@H](c3ccccc3)[C@H](c3ccccc3)N1[C@@H]2c1ccc(OCCO)cc1 | 0.442
38 | O=C1OCC=C[C@H]2OC34C=CCN(CCN5CCOCC5)C(=O)[C@H]3N(CCCCCCO)C(=O)[C@@H]4[C@@H]12 (stereo not given in full) | -1.1
39 | NC(=O)[C@]1(Cc2ccccc2)N=C(c2ccc(OCCCO)cc2)O[C@@H]1c1ccccc1 | -1.17
40 | COc1ccccc1CN1C(=O)c2ccccc2[C@](Cc2ccccc2I)(C(=O)NCc2ccccc2)[C@@H]1c1ccc(CO)cc1 | -0.127
41 | CCCCN1CC=CC23O[C@@H]4C=CCCOC(=O)C4[C@H]2C(=O)N(CCCO)[C@@H]3C1=O (stereo not given in full) | -0.788
42 | CC(C)NC(=O)[C@@]1(c2ccc([N+](=O)[O-])cc2)CC(=O)N(C(C)C)[C@@H]1c1ccc(CO)cc1 | -0.476
43 | O=C1NC(=O)C2C1C=CC(C(O)c1cccs1)N2Nc1ccccn1 (stereo not given) | -0.31
44 | CN(C)CCCCNC(=O)[C@@H]1C[C@@H]2C(=O)N[C@@H](CCCCN)C(=O)N2[C@@H]1c1cccc(OCCO)c1 | 0.286
45 | C=CC[C@]1(C(=O)O)N=C(c2ccc(OCCCO)cc2)O[C@H]1c1ccccc1CN=[N+]=[N-] | 0.263
